# High-throughput results from PubChem BioAssay.
# Shown are actives, neighbours in structure and some others; about 0.5% of the full set was active somewhere.
# ERK EGF block: inhibitors of EGF-stimulated ERK signaling pathway | actives 0.41% (n = 130,000) | Potency, µM (doses to about 11.5 µM), for inactives: top-dose activity change, negative = inhibition, usual class: inhibitors | HEK293-V1b, EGF-stimulated phospho-ERK AlphaScreen;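 also: potency is read from the fitted curve at half-maximal effect; plate controls were stimulated vehicle wells for no effect and unstimulated vehicle basal for full effect; nearly all actives have a fitted effect of over 55% in size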
#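 After overnight plating in 1% FBS, HEK293-V1b cells received test compound for half an hour, then a 5 min pulse of EGF (25 nM); ERK phosphorylation in lysates was read by bead-based AlphaScreen.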
# GoLoco inh red: inhibitors of human Gai1-RGS12 GoLoco interaction (red fluorophore) | P63096 | Gai1:RGS12 GoLoco peptide FP, rhodamine, 10 min | Potency, µM (doses to about 61.6 µM), for inactives: at the top dose activity, negative = inhibition, actives largely listed as inhibitors | actives 0.44% (n = 230,000) | AID 880; active = well fitted inhibition curve with a large enough effect, not every such curve was filed as active; inactive = no such curve, though single readings can be large or run the other way; also: potency is read from the fitted curve at half-maximal effect; % is scaled to controls: 0 for no effect and ±100 for the full control effect; nearly all actives have a fitted effect of over 30% in size
# CBFb RUNX1 block: CBF-beta/RUNX1 interaction disruption | AlphaScreen CBFb-His/RUNX1-biotin binding, biochemical | Potency, µM (series often up to 59.8 µM), without a hit: at the highest dose activity, negative = inhibition, most hits filed as inhibitors | 230,000 tested, under 10 active; also: % of control where 0% means no effect
#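 Bead-based AlphaScreen assay; binding partners His-tagged CBF-beta and biotinylated RUNX1 at 30 nM each. Compound exposure 15 min after a 20-min protein preincubation; bead step 90 min; all steps at room temperature.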
# pERK EGF inh: reduces EGF-stimulated ERK phosphorylation in HEK293 cells. shares compounds with ERK EGF block. HEK293 EGF-stimulated ERK phosphorylation, AlphaScreen. Potency, µM (titrated, usually from 57.5 µM), for inactives: at the highest dose activity change, negative = inhibition, most hits filed as inhibitors. actives 60% (n = 60). AID 1725
# cRaf kinase inh: blocks human c-Raf kinase activity | shares compounds with ERK EGF block | c-Raf kinase inhibition, homogeneous biochemical assay | activity change, negative = inhibition, % at 76.9 µM | 70 tested, under 10 active | AID 1728
# Target sequence (P04049 whole entry, looked up): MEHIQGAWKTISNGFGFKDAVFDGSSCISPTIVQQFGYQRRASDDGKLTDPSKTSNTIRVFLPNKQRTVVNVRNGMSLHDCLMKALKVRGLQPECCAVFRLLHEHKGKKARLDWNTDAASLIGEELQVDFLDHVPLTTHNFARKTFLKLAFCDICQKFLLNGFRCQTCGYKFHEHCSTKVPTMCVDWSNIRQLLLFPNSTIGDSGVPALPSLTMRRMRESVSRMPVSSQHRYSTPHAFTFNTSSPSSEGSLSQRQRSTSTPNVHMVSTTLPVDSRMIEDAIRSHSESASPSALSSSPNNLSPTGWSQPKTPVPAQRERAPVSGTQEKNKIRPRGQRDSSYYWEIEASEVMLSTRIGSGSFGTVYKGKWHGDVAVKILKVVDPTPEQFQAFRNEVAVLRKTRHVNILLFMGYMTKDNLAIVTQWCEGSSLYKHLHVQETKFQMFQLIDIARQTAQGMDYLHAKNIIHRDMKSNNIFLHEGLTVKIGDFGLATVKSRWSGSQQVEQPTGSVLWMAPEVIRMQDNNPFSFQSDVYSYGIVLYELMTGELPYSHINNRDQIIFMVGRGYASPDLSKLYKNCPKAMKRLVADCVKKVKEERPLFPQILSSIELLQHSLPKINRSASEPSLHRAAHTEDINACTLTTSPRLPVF
# MEK1 kinase inh: ERK pathway inhibitors follow-up: human MEK1 kinase inhibition | shares compounds with ERK EGF block | homogeneous MEK kinase activity assay, ERK pathway | Potency, µM (highest dose often 76.9 µM), for the others: at the top dose activity change, negative = inhibition, most hits filed as inhibitors | 70 tested, under 10 active | AID 1732
# Starred values were filed as active, the others as inactive; ? = inconclusive; . = not tested or not shown; [ ] = another dose, or the depositor's remark. Unless noted, calls follow the shape of the dose curve; as a rule, active = well fitted curve in the direction sought with a large enough effect; inconclusive = small, poorly fitted or top-dose-only effect, or another doubt; inactive = no such curve, though single readings can be large; an effect the other way counts as inactive or inconclusive.
SMILES,ERK EGF block,GoLoco inh red,CBFb RUNX1 block,pERK EGF inh,cRaf kinase inh,MEK1 kinase inh
CN(CCc1ccc(Cl)c(Cl)c1)CCN1CCCCCC1,-3.1%,0.1%,3.3%,.,.,.
C#CCCCO/N=C1/C[C@@H](O)[C@@H](O)[C@@H]2[C@@H]3C(=O)N(Cc4ccc5c(c4)OCO5)C(=O)[C@H]3CC[C@@H]12,.,.,9.7%[13.1 µM],.,.,.
Cc1cc(O)c(C)c2c1CC[C@H]1[C@H](C)C(=O)O[C@H]21,-7.2%,4.5%,-4.0%,.,.,.
Fc1cccc(Nc2ncnc3[nH]ncc23)c1,25.1µM*,-6.4%,-2.9%,.,.,.
Cc1c(Cl)cccc1NC(=O)Cn1cccc1,.,9.7%,1.8%,.,.,.
COc1ccc(COC(=O)N/N=C2/C[C@@H](O)[C@@H](O)[C@@H]3[C@@H]4C(=O)N(C[C@@H]5CCCO5)C(=O)[C@H]4CC[C@H]23)cc1,.,.,1.3%[13.1 µM],.,.,.
Fc1ccc(Nc2ncnc3sc4c(c23)CCC4)cc1,.,7.1%,13.5%,10µM*,?,-7.2%
Cc1ccc2c(c1)c1ccc3c(c1n2C)C(=O)C=CC3=O,?,-6.0%,-29.2%,.,.,.
COc1cc2[nH]c(=S)nc(NCc3cccs3)c2cc1OC,-9.1%,1.1%,-4.4%,.,.,.
C1CNCCNCCCNCCNC1,-4.2%,9.5%,?,.,.,.
N#CC(C#N)=C1C=CC=CN1/C(=C\c1ccco1)C(=O)c1ccc(Br)cc1,7.94µM*,6.5%,3.3%,15.8µM*,?,-23.2%
c1ccc(C(NCc2cccnc2)(c2ccccc2)c2ccccc2)cc1,.,.,14.9%,.,.,.
Cc1sc2ncnc(Nc3ccccc3)c2c1C,.,-7.7%,-1.8%,?,-12.0,-0.6%
CC1(C)C(=O)NC2=C1C(=O)C(=O)c1ccccc12,-5.4%,-13.5%,-20.9%[21.7 µM],.,.,.
Cc1ccc(CSCC(=O)N/N=C/c2ccc(OCC(=O)Nc3ccc(C)cc3)cc2)cc1,.,76.2%,0.9%,.,.,.
Cc1cc2nc3ccc(=[N+](C)C)cc-3sc2cc1N,?,-32.3%,?,11.2%,?,?
Nc1ncnc2c1nc(Br)n2[C@H]1O[C@H]2COP(=O)(O)O[C@H]2[C@@H]1O,4.8%,-3.5%,6.2%[21.7 µM],.,.,.
C=CCOC(=O)N[C@H](/C(C(=O)OC)=C(\C)NCc1ccccc1)c1ccc(C)cc1,0.6%,-1.0%,0.1%,.,.,.
Clc1ccccc1-c1ncc2ccccn12,-0.7%,-5.8%,-12.1%,.,.,.
C/C=C/C(=O)C[C@H]1CC[C@@H](C)[C@@H](CCO)O1,-15.9%,-0.1%,18.3%,.,.,.
CCOC(=O)c1c2c3c(cccc3[nH]c1=O)C(=O)c1ccccc1-2,-9.1%,12.0%,7.3%,.,.,.
Cc1ccc(C(=O)NNc2c3ccccc3nc3ccccc23)cc1,?,-9.2%,6.4%,.,.,.
CCN1/C(=C/c2cc[n+](CCCS(=O)(=O)[O-])c3ccccc23)Sc2ccccc21,-4.8%,24.1%,12.6%,.,.,.
C=CCn1c(Sc2ncc([N+](=O)[O-])s2)n[nH]c1=O,?,-7.5%,2.7%,.,.,.
CC(C)[C@@H]1NC(=O)[C@H](CCCCN)NC(=O)[C@@H](Cc2c[nH]c3ccccc23)NC(=O)[C@H](Cc2ccc(O)cc2)NC(=O)[C@@H](NC(=O)[C@H](N)Cc2ccccc2)CSSC[C@@H](C(=O)N[C@@H](Cc2c[nH]c3ccccc23)C(N)=O)NC1=O,.,.,20.4%,.,.,.
SMILES,ERK EGF block,GoLoco inh red,CBFb RUNX1 block,pERK EGF inh,cRaf kinase inh,MEK1 kinase inh
O=C1CCCc2c1sc1nc3n(c(=O)c21)CCCCC3,.,-9.9%,6.5%,.,.,.
O=C1N[C@@H](Cc2ccccc2)C(=O)N2CCCC12 (stereo partly specified),.,1.0%[88.7 µM],-10.1%[136 µM],.,.,.
COC(=O)C1(CC(C)C)C=C2C(=C(C)C(=O)C2C)CN1 (stereo unspecified),0.6%,-0.9%,4.7%,.,.,.
COc1ccc(C(=O)c2ccc(Cl)cc2)cc1,.,12.7%,8.4%,.,.,.
COc1c(-c2coc3cc4c(cc3c2=O)CC(OC(C)=O)C(C)(C)O4)ccc2c1C=CC(C)(C)O2 (stereo unspecified),46.9%,5.1%,.,.,.,.
O=C1C(Cl)=C(N2CCN(c3ccccc3[N+](=O)[O-])CC2)C(=O)c2ccccc21,25.1µM*,-0.6%,?,.,.,.
C=CCN1C(=O)/C(=C\C=C2\N(C)c3ccccc3C2(C)C)SC1=S,?,-67.8%,-5.0%,.,.,.
C/C(=N\Nc1nnc(-c2ccccc2)c(-c2ccccc2)n1)c1cccc([N+](=O)[O-])c1,?,15.3%,4.2%,-14.1%,-3.2,-4.9%
COc1ccc(C2c3sc(=O)[nH]c3SCC2C(N)=O)cc1 (stereo unspecified),2.7%[57.5 µM],9.1%,5.4%,.,.,.
CCCOc1ccc(/C=N/Nc2ccccc2[N+](=O)[O-])c(O)c1,?,25.5%,-2.7%,?,?,-3.5%
O=C(O)c1c(C(=O)O)c2ccccc2[nH]c1=O,-3.2%,-2.9%,-7.1%,.,.,.
COc1ccc(N=C2C(=Nc3ccc(OC)cc3)N(c3ccccc3)C(=S)N2C(=O)c2ccc(Cl)cc2)cc1,2.24µM*,-38.1%,-1.1%,164.8%,-10.1,-6.4%
COc1cccc([C@H](O)Cn2cc(-c3cccc(CON=C(C)C)c3)nn2)c1,.,.,5.1%[13.1 µM],.,.,.
Cc1cc(CCC(=O)O)c(C)cc1CCC(=O)O,.,-5.4%,2.3%,.,.,.
COc1ccc(C(=O)c2ccc(Cl)c([N+](=O)[O-])c2)cc1,8.91µM*,-8.0%,7.3%,15.8µM*,?,-7.9%
